# Experimental data: PubChem BioAssay AID1851 (National Center for Advancing Translational Sciences (NCATS), 2009)
# About 5,700 (36%) of roughly 16,000 compounds were called active. Inconclusive results (about 24%) are left out. Calls come from the whole dose curve; as a rule, active = well fitted curve in the direction sought with a large enough effect; inconclusive = small, poorly fitted or top-dose-only effect, or effect the other way; inactive = no such curve, though single readings can be large or run the other way. Some of the results follow.
# Target: Cytochrome P450 1A2 (Homo sapiens) (UniProt P05177)
# Sequence (P05177 whole entry, looked up): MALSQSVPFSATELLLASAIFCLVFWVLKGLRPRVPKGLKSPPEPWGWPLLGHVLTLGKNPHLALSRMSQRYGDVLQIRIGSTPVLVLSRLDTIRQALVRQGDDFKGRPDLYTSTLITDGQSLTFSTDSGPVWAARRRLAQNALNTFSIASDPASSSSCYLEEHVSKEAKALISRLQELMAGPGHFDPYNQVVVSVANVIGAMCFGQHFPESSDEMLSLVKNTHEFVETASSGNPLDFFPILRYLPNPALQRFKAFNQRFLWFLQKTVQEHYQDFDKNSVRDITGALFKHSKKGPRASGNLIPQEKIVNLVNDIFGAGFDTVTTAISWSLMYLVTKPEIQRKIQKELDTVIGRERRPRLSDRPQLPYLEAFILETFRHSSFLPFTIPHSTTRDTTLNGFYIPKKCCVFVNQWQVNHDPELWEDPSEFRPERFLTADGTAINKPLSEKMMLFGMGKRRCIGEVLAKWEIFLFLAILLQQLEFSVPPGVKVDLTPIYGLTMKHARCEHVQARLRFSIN
# Assay: Cytochrome panel assay with activity outcomes
# Settings: recombinant CYP, pro-luciferin dealkylation, luminescence, p450-cyp1a2; series mostly up to 57.1 µM
# % is set by controls: 0 for no effect and ±100 for the full control effect.
Compound,AC50,"activity, negative = inhibition"
CCOC(=O)C1=C(C)NC2(O)c3ccccc3C(=O)C12O (stereo unspecified),20000 nM (active),–
Cn1c(=O)c(-c2cccc(Cl)c2)nc2cncnc21,501 nM (active),–
O=c1c2ccccc2sc2c(CO)ccc(NCCN3CCCCC3)c12,1580 nM (active),–
COc1ccc(CN(CCN(C)C)c2ccccn2)cc1,inactive,–
CC1CN(C(NC(=O)C(C)(C)C)C(Cl)(Cl)Cl)CC(C)O1 (stereo unspecified),inactive,–
O=C(OCC(=O)c1cccs1)c1cccc(C(=O)OCC(=O)c2cccs2)n1,15800 nM (active),–
O=C(NC(=S)Nc1ccc(Oc2ccc(Cl)cc2)cc1)c1ccccc1,inactive,–
COc1nc(N)nc2c1ncn2[C@@H]1C[C@H](O)[C@@H](CO)O1,–,-7.83% [at 11.4 µM] (inactive)
Clc1ccccc1-c1nc(-n2ccnc2)c2ccccc2n1,158 nM (active),–
CS(=O)(=O)Nc1cccc(-c2nc(Nc3ccccc3)c3ccccc3n2)c1,794 nM (active),–
COc1ccccc1-c1cncnc1NCCNC(C)=O,inactive,–
COCCNC(=O)C1CC(c2cccc(OC)c2)=NO1 (stereo unspecified),inactive,–
CCc1c2c(nc3cccc(C(C)C)c13)-c1cccc(=O)n1C2,501 nM (active),–
O=C(c1cc(C(F)(F)F)cc(C(F)(F)F)c1)N1CCC[C@@]2(CCN(c3ncccn3)C2)C1,inactive,–
COCCCNC(=O)c1c(NC(=O)c2cccs2)sc2c1CCCC2,251 nM (active),–
Cc1cccc(CNc2ccnc(-c3cccc(C#N)c3)n2)c1,398 nM (active),–
CC(C)NC(=O)N1CC2(CCN(C(=O)c3ccco3)CC2)C1,inactive,–
O=C(O)/C=C\c1c2ccc(=O)c(O)c-2oc2c(O)c(O)ccc12,–,-19.8% [at 2.29 µM] (inactive)
CC1=NCC[N@@+]1(CCc1ccccc1)Cc1ccccc1,–,-17.6% [at 11.4 µM] (inactive)
CN(CC(=O)O)Cc1c[nH]c2ccccc12,–,-14.8% [at 11.4 µM] (inactive)
COc1ccc(C(=O)COC(=O)c2ccc(NC(=O)c3ccccc3)cc2)cc1,inactive,–

Compound,AC50,"activity, negative = inhibition"
CCOC(=O)CCN1C(=O)[C@H]2[C@H]3[C@H](O)[C@H](O)C/C(=N/OC[C@@H](O)COCc4ccco4)[C@H]3CC[C@@H]2C1=O,–,-1.05% [at 11.4 µM] (inactive)
CCOc1ccc(NC(=O)c2oc3ccccc3c2NC(=O)CC)cc1,2000 nM (active),–
COCCn1c(=O)c(-c2cccs2)nc2cnc(Oc3ccc(OC)cc3)nc21,2510 nM (active),–
NNC(=O)[C@@H](O)[C@H](O)[C@H](O)CO,–,-0.774% [at 11.4 µM] (inactive)
O=C(c1ccccc1)c1nc2ccccc2n(CCCn2c(=O)c(C(=O)c3ccccc3)nc3ccccc32)c1=O,inactive,–
CN(C)C(=O)c1ccc(-c2cncnc2N2CCNCC2)cc1,inactive,–
Cn1c(=O)cc(OCCCC(=O)Nc2cccnc2)c2ccccc21,2000 nM (active),–
CCc1cccc(NC(=O)CN(C)S(=O)(=O)c2cnc[nH]2)c1,inactive,–
CC1(C)O[C@@H]2O[C@H]([C@@H]3COC(C)(C)O3)[C@H](N)[C@H]2O1,–,8.69% [at 2.29 µM] (inactive)
N#Cc1cccc(-c2cncnc2NCc2ccccc2)c1,5010 nM (active),–
Cc1ccc(Oc2nc(-c3ccccc3)ncc2S(C)(=O)=O)cc1,2820 nM (active),–
NC(=O)Nn1c(CCC(=O)O)ccc1-c1ccc(F)cc1,inactive,–
C=CCCC(=O)Nc1nc(C)c(-c2csc(Nc3ccc(Cl)cc3)n2)s1,5010 nM (active),–
Cc1ccc(OC(=O)c2oc3ccc(F)cc3c2C)c(C)c1,2510 nM (active),–
CN1CCN(c2ccc([N+](=O)[O-])cc2NC(=O)c2ccccc2Cl)CC1,inactive,–
COc1ccc(CNc2nc3nc4c(c(=O)n3[nH]2)CCC4)cc1,inactive,–
COc1ccccc1NC(=O)Nc1nnc(-c2ccco2)s1,2000 nM (active),–
CC(C)COCC1CC2(CC(C)(c3csc(N)n3)OC2=O)C(=O)O1 (stereo unspecified),inactive,–
CCCNC(=O)c1cc2c(C(F)(F)F)nn(C)c2s1,794 nM (active),–
CCOC(=O)c1cccc(C(=O)OCC)n1,12600 nM (active),–
CCn1c(=O)c2[nH]c(-c3ccccc3)nc2n(CC)c1=O,1000 nM (active),–

Compound,AC50,"activity, negative = inhibition"
CN1CCN(c2ccc([N+](=O)[O-])cc2C(=O)N2CCOCC2)CC1,inactive,–
CCC/C=C(\CCC)C(NC(=O)c1ccc(C(=O)OC)cc1)c1ccc(C(=O)OC)cc1 (stereo unspecified),inactive,–
C=CCSc1nnc(-c2cc3c(C(F)(F)F)nn(C)c3s2)n1C,1120 nM (active),–
CN(C)[C@@H]1C(=O)C(C(N)=O)=C(O)[C@]2(O)C(=O)C3=C(O)c4c(O)ccc(Cl)c4[C@H](O)[C@H]3C[C@@H]12,inactive,–
O=C1OC2CC3CC1CC(O)(C3)C2 (stereo unspecified),inactive,–
Cc1ccc(Cn2ccc(NC(=O)c3cc4nc(-c5ccco5)cc(C(F)(F)F)n4n3)n2)cc1,inactive,–
Cc1ccc(-n2c(O)c(/C=N/n3cnnc3)c3ccccc3c2=O)cc1,17800 nM (active),–
CCc1ccc(/C=C\C(=O)N2CCc3ccccc3C2)cc1,14100 nM (active),–
C=CCNc1sc(C(=O)c2ccccc2)c(N)c1C#N,3160 nM (active),–
CC(=O)C1=C(O)C=C(c2ccco2)CC1c1ccco1 (stereo unspecified),5010 nM (active),–
N[C@@H](Cc1cccc([N+](=O)[O-])c1)C(=O)O,–,-10.6% [at 11.4 µM] (inactive)
C[C@H](O/N=C1/[C@H]2O[C@@H]2[C@@H](O)[C@H]2[C@H]1CCn1c(=O)n(-c3ccccc3)c(=O)n12)c1cn([C@H]2COC[C@H]2O)nn1,–,4.91% [at 11.4 µM] (inactive)
O=[N+]([O-])c1ccc(Cl)c(CNc2ncnc3c2ncn3[C@@H]2CCCCO2)c1,5010 nM (active),–
Cc1ccc(CNC(=O)Cn2c(=O)oc3ccccc32)o1,12600 nM (active),–
O=C(O)CN=C1NC2(CCCC2)Cc2ccccc21,inactive,–
Cc1ccc(C(=O)NNC(=O)c2cc3cc4ccccc4nc3s2)cc1,inactive,–
COCCNc1nc(-c2ccccc2OC)nc2ccccc12,794 nM (active),–
CO[C@H]1COC(=O)C/C=C\[C@@H](C)COC(=O)[C@@H](C)NC(=O)C/C=C\[C@@H]1C,–,-10.1% [at 11.4 µM] (inactive)
COc1ccccc1/C=C/C(=O)c1c2c(c(C)[nH]c1=O)CCCC2,12600 nM (active),–
